A selection: hits, their analogues and other compounds. The true share with any hit is near 4.2%.
CCHFV vOTU inh: CCHFV vOTU protease inhibition; Pep-AMC fluorescence; inhibition, % at 11.5 µM; hit rate 0.55% among 370,000; AID 651958
FBA Mtb inh: Mtb fructose-bisphosphate aldolase inhibition; P9WQA3; purified M. tuberculosis FBA, fluorescence read-out; AID 588726; hit rate 2.3% among 360,000; inhibition, % at 1 µM; in the data active means inhibition above about 27%
Target sequence (P9WQA3 whole entry, looked up): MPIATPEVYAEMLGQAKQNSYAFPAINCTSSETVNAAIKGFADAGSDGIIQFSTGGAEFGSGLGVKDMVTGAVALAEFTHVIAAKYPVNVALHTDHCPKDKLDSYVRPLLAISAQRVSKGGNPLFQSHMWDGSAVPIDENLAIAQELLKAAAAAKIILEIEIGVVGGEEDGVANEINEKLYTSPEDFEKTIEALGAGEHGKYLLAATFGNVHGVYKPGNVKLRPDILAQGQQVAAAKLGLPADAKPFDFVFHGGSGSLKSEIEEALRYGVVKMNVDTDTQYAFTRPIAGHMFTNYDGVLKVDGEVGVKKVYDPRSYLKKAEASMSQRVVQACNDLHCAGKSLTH
GDH-TPI counter: counter-screen for M. tuberculosis FBA inhibitors: GDH-TPI coupled enzymes. GDH-TPI coupled enzyme counterscreen, NADH absorbance. inhibition, % at 4.8 µM. hit rate 1.2% among 360,000
Mtb betalactam: beta-lactam sensitization of Mtb H37Rv. M. tuberculosis H37Rv growth with meropenem, percent inhibition. inhibition, % at 25 µM. hit rate 0.27% among 330,000. AID 434955; call rule not given here;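 further: growth measured after seven days incubation then overnight dye step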
RecA splice inh: Mtb RecA intein splicing inhibition. P9WHJ3. cell-free RecA intein splicing, fluorescence. inhibition, % (test concentration not listed). hit rate 0.75% among 290,000; in the data active means inhibition above about 30%
Large screens that a line does not name were inactive. Unless noted, no stated cut-off is given here; in the data, active means inhibition above about 30%; inactive means the rest.

COc1ccc(CC(=O)c2ccc(O)cc2O)cc1	GDH-TPI counter 43.1
CNc1nc(-c2ccccc2)cc(C)c1S(C)(=O)=O	FBA Mtb inh active
CC1CCN(c2ccc(C(=O)O)cc2NS(=O)(=O)c2cccc3cccnc23)CC1	none (no result: FBA Mtb inh, GDH-TPI counter, Mtb betalactam, RecA splice inh)
Nc1c(C(=O)N2CCN(CCc3ccccc3)CC2)cnn1-c1ccccc1	none (no result: FBA Mtb inh, GDH-TPI counter, Mtb betalactam, RecA splice inh)
CCOC(=O)/C(C#N)=C\c1ccc(O)c(OC)c1	RecA splice inh 40
Clc1ccc2c(c1)[C@H]1OCC[C@H]1[C@@H](c1ccco1)N2	FBA Mtb inh 38
CC(=O)OCCCNc1cc(Sc2ccc(C)cc2)c2nonc2c1[N+](=O)[O-]	none
CC(=O)N1CCc2c1cccc2S(=O)(=O)NC(CC(C)C)C(=O)Nc1ccc(F)cc1Cl (configuration not stated)	none (no result: FBA Mtb inh, GDH-TPI counter, Mtb betalactam, RecA splice inh)
CC(=O)Nc1cccc(-c2cccc3nccn23)c1	FBA Mtb inh 159 (no result: Mtb betalactam, RecA splice inh)
COc1cccc(CNC(=O)[C@H]2CCCN2)c1	none (no result: FBA Mtb inh, GDH-TPI counter, Mtb betalactam, RecA splice inh)
O=C1OC(CN2CCOCC2)CN1N=Cc1ccc([N+](=O)[O-])o1 (configuration not stated)	GDH-TPI counter 32 (no result: RecA splice inh)
C#CCn1c2ccccc2c(=O)n1C(C)C	FBA Mtb inh 121 (no result: GDH-TPI counter, Mtb betalactam, RecA splice inh)
O=C(/C=C/c1ccco1)NC(=S)NNC(=O)c1ccco1	GDH-TPI counter 43
CNc1cc(C)c(C#N)c2nc3ccccc3n12	FBA Mtb inh active
COc1ccc(-c2noc(C3CCCN(C(=O)Nc4ccc5c(c4)OCO5)C3)n2)cc1 (configuration not stated)	none (no result: FBA Mtb inh, GDH-TPI counter, Mtb betalactam, RecA splice inh)
N#C/C(=C(/O)CSc1n[nH]c(N)n1)c1nc2ccccc2[nH]1	GDH-TPI counter 32
CC(=O)n1cc(/C=N/NC(=O)c2ccccc2O)c2ccccc21	none
CC(=O)Nc1ccc(NC(=O)Cc2ccc(-c3ccccc3)cc2)cc1	none
COc1cc(OC)c(C(=O)N2CCN(c3ccccn3)CC2)cc1OC	none
CC(=O)c1ccc(NC(=O)/C(=C\c2ccco2)NC(=O)c2ccco2)cc1	GDH-TPI counter 31 (no result: RecA splice inh)
C=CCn1c(Cc2cccs2)nnc1SCC(=O)Nc1ccc(OCc2ccccc2)cc1	none (no result: FBA Mtb inh, GDH-TPI counter, Mtb betalactam, RecA splice inh)
Cc1c(CC(=O)O)c(=O)oc2cc(OCc3ccc(Cl)cc3)ccc12	FBA Mtb inh 126
CC(C)[C@H](NC(=O)N1CC(=O)Nc2ccccc21)C(=O)N1CCC(C(=O)O)CC1	none
CCOC(=O)c1nnc(-c2ccccc2)nc1Oc1ccccc1Cl	RecA splice inh 45
CCCCNS(=O)(=O)c1ccc2nc(SCC(=O)Nc3sccc3C#N)[nH]c2c1	CCHFV vOTU inh 30
CCOC(=O)[C@]12CCCCC/C=C\1N(CCc1ccc(Cl)cc1)C(=O)[C@H]2CC(=O)N1CCC(c2ccccc2)CC1	none (no result: FBA Mtb inh, GDH-TPI counter, Mtb betalactam, RecA splice inh)
O=C(O)c1ccc(-n2nc(-c3ccccc3O)nc2-c2ccccc2O)cc1	none (no result: FBA Mtb inh, GDH-TPI counter, Mtb betalactam, RecA splice inh)
COc1ccc2c(c1)c(C(=O)N/N=C/c1cn(C)c3ccccc13)c(C)n2C	GDH-TPI counter 37
O=C(N/N=C/c1c(O)n(-c2cccc3ccccc23)c(=O)[nH]c1=O)c1ccncc1	GDH-TPI counter 43
COC(=O)[C@]12C[C@H](CC(=O)NCc3cccc4ccccc34)C(=O)N(Cc3cccc4ccccc34)C1=C[C@H](C(C)(C)C)O[C@@H]2C	none (no result: FBA Mtb inh, GDH-TPI counter, Mtb betalactam, RecA splice inh)
C=CCN(C)CC#Cc1ccc(F)cc1	none (no result: FBA Mtb inh, GDH-TPI counter, Mtb betalactam, RecA splice inh)
O=C(C(=O)N1CCC(CNS(=O)(=O)c2ccc(C(F)(F)F)cc2)CC1)c1cccs1	none (no result: FBA Mtb inh, GDH-TPI counter, Mtb betalactam, RecA splice inh)
O=C(N=C1N(Cc2ccccc2)[C@@H](Cc2ccccc2)[C@]2(C=C3CCCCC3n3c(=O)n(-c4ccccc4)c(=O)n32)N1C(=O)OCc1ccccc1)c1ccccc1 (some centres not stated)	none (no result: FBA Mtb inh, GDH-TPI counter, Mtb betalactam, RecA splice inh)
Cc1ccc(-c2c(C#N)c(N)n3c(nc4ccccc43)c2C#N)cc1	FBA Mtb inh 119
COC(=O)c1cc2c(s1)-c1ccccc1CC2	FBA Mtb inh 94.4
C=CCn1c(C)csc1=Nc1ccc(C(C)=O)cc1	none
O=C(Nc1ccccc1[N+](=O)[O-])C1=C(O)CCn2c1nc1ccccc12	GDH-TPI counter 39.2
COc1cccc(-c2nnc(NC(=O)c3ccco3)s2)c1	GDH-TPI counter 41
CCCn1c(-c2cccs2)nc2nc3ccccc3nc21	FBA Mtb inh active, GDH-TPI counter 31
CC/C(=C/c1sc2ccc(C)cc2[n+]1CCCS(=O)(=O)[O-])SC	none (no result: FBA Mtb inh, GDH-TPI counter)
CSc1nc(NCCCO)c2c3c(sc2n1)CN(C)CC3	FBA Mtb inh 176
CC(C)(C)c1ccc(C(=O)/C=C2\NC(=O)CS2)cc1	GDH-TPI counter 47.8
COc1ccc(C(=O)C=Cc2ccc3c(c2)OCO3)cc1OC	none (no result: Mtb betalactam, RecA splice inh)

Compound activity as filed in PubChem.
